About 79,000 compounds went through this panel and 15% of them were active in at least one assay; those are over-represented in the sample as a whole. Values without a mark were called inactive. Calls of active or inactive are those of the source. Rule as the data show it: active = growth inhibition above about 70%; inactive = the rest.
Experiments:
[1] = NCI Yeast Anticancer Drug Screen. Data for the rad50 strain (AID 155);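 also: 0% = growth of vehicle-only cultures of the same strain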; conditions: S. cerevisiae rad50 strain growth inhibition; at 50.0 µM; active compounds read high
Procedure, shortened: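 Compounds were tested on a yeast strain with an engineered DNA damage repair alteration; the reported value is growth inhibition normalised to vehicle treatment.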

[2] = NCI Yeast Anticancer Drug Screen. Data for the mec2-1 strain (AID 157); conditions: S. cerevisiae mec2-1 strain, at 50.0 µM, active compounds read high
Procedure, shortened: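 mec2-1 yeast strain, carrying an alteration in DNA damage repair or cell cycle control, was exposed to compounds; growth inhibition was measured relative to vehicle-treated controls.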

[3] = NCI Yeast Anticancer Drug Screen. Data for the sgs1 mgt1 strain (AID 161);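 also: 0% = growth of cultures given vehicle only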; conditions: S. cerevisiae sgs1 mgt1 strain, at 50.0 µM, active compounds read high
Procedure, shortened: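 This yeast growth screen uses a strain with defined DNA-repair lesions; compound-treated growth is compared with vehicle-treated growth.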

[4] = NCI Yeast Anticancer Drug Screen. Data for the cln2 rad14 strain (AID 165);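 also: 0% = growth equal to vehicle treated cultures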; conditions: S. cerevisiae cln2 rad14 strain, at 50.0 µM, active compounds read high
Procedure, shortened: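 Yeast carrying cln2 and rad14 alterations (cell cycle control and DNA damage repair) were exposed to compounds. Growth inhibition was measured against vehicle-treated controls.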

[5] = NCI Yeast Anticancer Drug Screen. Data for the bub3 strain (AID 167); conditions: S. cerevisiae bub3 mutant strain, at 50.0 µM, active compounds read high
Procedure, shortened: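 Growth of a checkpoint-deficient yeast mutant is measured after compound exposure. Values represent inhibition relative to vehicle.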

[6] = NCI Yeast Anticancer Drug Screen. Data for the mlh1 rad18 strain (AID 175); conditions: S. cerevisiae mlh1 rad18 strain growth inhibition; at 50.0 µM; active compounds read high
Procedure, shortened: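 Growth inhibition of the yeast strain was measured after compound exposure and expressed relative to vehicle-treated controls. The strain carries defined defects in DNA damage repair.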

| SMILES | growth inhibition [1] | growth inhibition [2] | growth inhibition [3] | growth inhibition [4] | growth inhibition [5] | growth inhibition [6] |
| --- | --- | --- | --- | --- | --- | --- |
| O=c1[nH]c(=O)c2c(Cl)cccc2[nH]1 | 7.2% | 9.9% | 5.35% | -22% | -2.7% | -4.1% |
| O=C(NCCCCCCCCNC(=O)c1cccc2ccccc12)c1cccc2ccccc12 | 14.2% | 25% | 2.8% | -9.25% | -10.4% | 16.8% |
| O=C(NCCCl)NCc1ccccc1 | -10.9% | 2.35% | 1.4% | -40.1% | -15.2% | -2% |
| O=[N+]([O-])c1nc(-[n+]2ccccc2)[n-]c1Br | 4.65% | -1.05% | -1.9% | -49.9% | 4.1% | 8.8% |
| CCOC(=O)C1=C(C(C)=O)C(c2ccccc2[N+](=O)[O-])C(C(C)=O)=C(C(=O)OCC)N1 | -7.35% | 10.4% | -9.2% | -6.85% | -9% | 9.25% |
| O=C1C=C(c2ccccc2)C(c2ccccc2)=C1 | 23.6% | 2.8% | -5.2% | 30.1% | -5.6% | 11.1% |
| CSc1nc(N)c(N=Nc2ccc(S(=O)(=O)Nc3cc(C)nc(C)n3)cc2)c(=O)[nH]1 | 17.4% | 15.6% | -10.6% | -0.2% | 2.1% | -3.3% |
| CSc1nc(NC2OC(COC(C)=O)C(OC(C)=O)C(OC(C)=O)C2OC(C)=O)c(C(=O)CCl)c(=O)n1C (stereo unspecified) | 6.8% | 15.9% | 3.15% | 5.8% | 5.1% | 24.5% |
| COC(=O)/C=C/CCBr | -13% | -22.1% | -17.6% | -39.1% | -5.2% | -11.5% |
| O=[N+]([O-])c1ccc(C2=NN(c3ccccc3)C(c3ccccc3)C2)cc1 (stereo unspecified) | 8% | 3.1% | 0.5% | -5.9% | 8.85% | 4% |
| N#C/C(=C\Nc1ccccn1)C(=O)c1ccco1 | 6.85% | -19.8% | -19.6% | -0.5% | -55.9% | -3.05% |
| O=C(CCc1ccccc1C(=O)O)c1ccccc1O | 0.7% | -9.55% | -3.35% | 17.2% | 5.5% | -7.6% |
| CN(C)Cc1cc(N=Nc2ccccc2)ccc1O | -23.4% | -12.2% | -12.4% | 9.4% | 4.9% | -19.4% |
| CCOC(=O)C1SC(=Nc2ccc(C)c(C)c2)N=C1C (stereo unspecified) | -20.2% | -7.4% | -22.4% | 19.7% | 4.85% | 7.15% |
| CCOC(=O)c1c(C)c2c(n1C)CC/C(=C/NCCc1ccccc1)C2=O | 93% (active) | 79% (active) | 86.4% (active) | 29.8% | 90.5% (active) | 93.3% (active) |
| c1ccc2c(N=C(Nc3cccc4ccccc34)c3cccc4ccccc34)cccc2c1 | 20.4% | 19.6% | 35.8% | 28.9% | 17.3% | 13.6% |
| COC1OC2COC(c3ccccc3)OC2C(OC(C)=O)C1OS(=O)(=O)c1ccc(C)cc1 (stereo unspecified) | -2.7% | 14.1% | -5.35% | 3.35% | -4.65% | 28.8% |
| CC(=O)Nc1cccc(NC(C)=O)c1 | 0.4% | 4.55% | 5.1% | -17.9% | -1.05% | 11.2% |
| O=C(O)CC(CC(=O)O)c1ccc2c(c1)OCO2 | -32.6% | -20.9% | -3.7% | -1.2% | -35.8% | -13.1% |
| CCOC(=O)/C(C#N)=C/c1ccc(Cl)cc1 | -5.3% | -11.7% | -13.1% | 0.85% | -34.4% | -0.65% |
| O=C(c1ccccc1)C1C(c2ccccc2)N1C(=O)c1ccccc1 (stereo unspecified) | 9.8% | 16.4% | 6.35% | -1.3% | 35.6% | 12.9% |

| SMILES | growth inhibition [1] | growth inhibition [2] | growth inhibition [3] | growth inhibition [4] | growth inhibition [5] | growth inhibition [6] |
| --- | --- | --- | --- | --- | --- | --- |
| CCCCCCCCCCCCSCC(=O)O | -16.8% | 10.8% | 14.2% | -82.8% | 39% | -25.8% |
| CCOC(=O)Nc1ccc2c(c1Cl)C(=O)c1ccccc1C2=O | -6.85% | -18.1% | -0.2% | 5.65% | 14.3% | -15.6% |
| O=C1NC(=O)C(c2ccc(Br)c3ccccc23)=C1O | 9.2% | -4.75% | 3.05% | -44.5% | -5.25% | -6.25% |
| OCc1cn(C(c2ccccc2)(c2ccccc2)c2ccccc2)cn1 | -113% | -58.3% | -22.5% | -0.85% | -1% | -30.6% |
| OC12c3ccccc3C1CCCCCC21OCCCO1 (stereo unspecified) | -9.4% | -27.8% | -31.8% | -17.4% | -8.4% | -19.9% |
| CC(C)C(NC(=O)CI)C(=O)Nc1ccc(C(=O)O)c(O)c1 (stereo unspecified) | 24.2% | 20.5% | 5.7% | -11.6% | 7.1% | 24.1% |
| CC(=O)c1ccccc1C | -32.6% | -69.5% | -43.7% | -1.25% | -38.1% | -22.3% |
| C=CSC(=S)Sc1ccccc1 | 25.6% | 28.4% | -1.15% | 3.45% | 19% | 12.9% |
| CNc1ccc(C(=O)N(C(=O)NC2CCCCC2)C2CCCCC2)cc1 | -6.65% | -5.6% | 4.7% | -6.85% | -1.95% | 5.15% |
| CC(C)=NOC(CCOC(=O)c1ccccc1)COC(=O)c1ccccc1 (stereo unspecified) | -13.6% | 0.1% | -1.35% | -10.4% | -11.8% | 7.75% |
| CC(=O)OC1CCC2(C)C(=CCC3C2CCC2(C)C(C(C)C(=O)O)CCC32)C1 (stereo unspecified) | 15.7% | -32.8% | -21.4% | -10.2% | -31.1% | 13% |
| CC(=O)Nc1cc(C)cc(Br)c1 | -6.85% | -4.1% | -10.1% | 9.05% | 1.5% | -9.55% |
| CC1NC(=O)c2c(-c3ccccc3)nn(-c3ccccc3)c2NC1=O (stereo unspecified) | 1.35% | -2.4% | 11.8% | -3.85% | 3.15% | -33.2% |
| CCC(=O)C(=O)C1CCCCC1=O (stereo unspecified) | -2.4% | -3.8% | -2.5% | -9.05% | -17.6% | -0.05% |
| CC1(C)C(CC(=O)O)CCCC1CC(=O)O (stereo unspecified) | 12.2% | 0.95% | 4.15% | 2.15% | -11.4% | 49.2% |
| CC(C)=CCC[C@@H](C)C1[C@@H](OC2OC(CO)C(O)C(O)C2O)CC2(C)[C@@H]3CC(=O)C4C(C)(C)[C@@H](OC5OC(CO)C(O)C(O)C5O)CC[C@@]45C[C@@]35CC[C@]12C (stereo partly specified) | -17.4% | -40% | -27.1% | -3.15% | -20.8% | -25.4% |
| O=C(Nc1ccc([N+](=O)[O-])cc1)c1cc(N2CCOCC2)ccn1 | 38% | 16.6% | 21.6% | 15.6% | 2.15% | 25.6% |
| CCOP(=O)(CCCCCCP(=O)(OCC)OCC)OCC | 30.4% | 18.4% | -0.2% | -31.1% | 8.45% | 32.9% |
| CC(=O)OC1C/C(C)=C/CCC(C)/C=C/C2(C)CCC(C(C)(C)O)C12 (stereo unspecified) | 1.7% | -10.3% | 11.9% | 2.5% | 14.1% | 17.6% |
| CCN(CC)Cc1cc(Nc2cc(C)nc(/N=C(\N)Nc3cc(Cl)cc(Cl)c3)n2)ccc1O | 95.2% (active) | 69.2% | 97.2% (active) | 10.2% | 7.95% | 91.1% (active) |

Reference: PubChem BioAssay (NCI)
